Assay results published in the antibiotic and cytotoxicity screens of Wong et al. (2023).
Screen size: about 39,000 compounds; about 500 (1.3%) were called active. Many of the other results were omitted from the sample, so actives are more common in it than they were.

system: S. aureus RN4220; assay: growth inhibition call (relative growth <= 0.2); conditions: 50 µM

Structure (SMILES)	growth inhibition call
COc1cc([C@@H]2c3cc4c(cc3[C@@H](O[C@@H]3O[C@@H]5CO[C@@H](C)O[C@H]5[C@H](O)[C@H]3O)[C@@H]3COC(=O)[C@@H]23)OCO4)cc(OC)c1O	inactive
CN(C)CCN1C[C@@H]2CN(C(=O)c3cnc[nH]3)C[C@H]2C1=O	inactive
O=C(NC1CCCCCCC1)c1ccccc1-c1ccccc1	inactive
CC(=O)N1[C@@H]2c3ccc(-c4ccccc4)c(=O)n3C[C@H]1[C@H](CO)[C@H]2C(=O)N1CCN(C)CC1	inactive
C[C@@H]1CN([C@H](C)CO)C(=O)c2cccc(NC(=O)Nc3ccc(C(F)(F)F)cc3)c2O[C@@H]1CN(C)C(=O)Nc1cccc2ccccc12	inactive
C[C@@H]1CN([C@@H](C)CO)C(=O)c2cc(NS(=O)(=O)c3cccs3)ccc2O[C@@H]1CN(C)CC1CC1	inactive
C=CC[C@@H](CC(=O)NCCO)C(=O)NC[C@H](OC(=O)[C@@H](CC=C)CC(=O)OC(C)(C)C)c1ccccc1	inactive
CCOC(=O)[C@H]1CN(C(C)(C)C)C(=O)C1=O	inactive
Cc1noc(C)c1S(=O)(=O)Nc1ccc2c(c1)CC(=O)N([C@@H](C)CO)C[C@H](C)[C@H](CN(C)Cc1ccc(C(=O)O)cc1)O2	inactive
C[C@H](CO)N1C[C@H](C)[C@H](CN(C)Cc2ccc(Cl)c(Cl)c2)Oc2ccc(NC(=O)Nc3ccc(F)cc3)cc2CC1=O	inactive
O=C(C[C@H]1CC[C@H]2[C@@H](COC[C@H](O)CN2C(=O)Nc2ccc(Cl)cc2)O1)NCCc1ccncc1	inactive
O=c1[nH]c(=O)n(C2CC(O)C(CO)O2)cc1F (stereo not drawn)	inactive
C[C@H](CO)N1C[C@H](C)[C@H](CN(C)C(=O)Nc2ccccc2)OCCCC[C@H](C)Oc2ccc(NC(=O)Nc3ccc(F)cc3)cc2C1=O	inactive
O=C(C[C@H]1CC[C@H]2[C@@H](COC[C@H](O)CN2C(=O)Nc2cccc(Cl)c2)O1)NCc1ccccc1F	inactive
C=C[C@H]1CCC=C2C(=O)CCC[C@@H]21	inactive
C[C@@H]1CN([C@@H](C)CO)C(=O)c2cc(NC(=O)Nc3ccc(C(F)(F)F)cc3)ccc2O[C@@H](C)CCCCO[C@H]1CN(C)Cc1ccc(C(=O)O)cc1	inactive
C[C@H]1CN([C@@H](C)CO)C(=O)CCCn2nncc2CO[C@@H]1CN(C)C(=O)Nc1ccc(C(F)(F)F)cc1	active
COc1ccc(C#Cc2ccc3c(c2)O[C@H](CN(C)C(=O)c2ccccn2)[C@H](C)CN([C@@H](C)CO)S3(=O)=O)cc1	inactive
CO[C@H]1CN(C)C(=O)c2ccc(NC(=O)Nc3cccc(Cl)c3)cc2OC[C@@H](C)N(C(=O)Nc2c(C)noc2C)C[C@@H]1C	inactive
Cc1nccn1-c1ccc(CN)cc1	inactive
CSCC[C@H](NC(=O)[C@H](Cc1c[nH]c2ccccc12)NC(=O)CNC(=O)[C@@H](NC(=O)[C@H](Cc1ccc(OS(=O)(=O)O)cc1)NC(=O)[C@H](CC(=O)O)NC(=O)[C@H](CCC(N)=O)NC(=O)[C@@H]1CCC(=O)N1)[C@@H](C)O)C(=O)N[C@@H](CC(=O)O)C(=O)N[C@@H](Cc1ccccc1)C(N)=O	inactive

Structure (SMILES)	growth inhibition call
C[C@@H]1CN([C@H](C)CO)C(=O)c2cccc(NS(=O)(=O)c3ccc(F)cc3)c2O[C@H]1CN(C)S(=O)(=O)c1cccs1	inactive
Cc1occc1CN	inactive
C[C@@H]1CN([C@@H](C)CO)C(=O)Cc2cc(NC(=O)Cc3cn(C)c4ccccc34)ccc2O[C@H]1CN(C)Cc1ccc(Oc2ccccc2)cc1	inactive
O=C1O[C@H](c2ccccc2)[C@H](c2ccccc2)N2[C@H]1[C@@H](C(=O)O)[C@]1(C(=O)Nc3ccc(C#CC4=CCCCC4)cc31)[C@H]2c1ccc(O)cc1	active
CN1CCN(CC(=O)N2c3ccccc3C(=O)Nc3cccnc32)CC1.Cl.Cl	inactive
CC(C)c1cc2c(cc1S(=O)(=O)O)[C@@]1(C)CCC[C@@](C)(C(=O)O)[C@@H]1CC2	inactive
O=C(N[C@@H](c1ccc(F)cc1)c1ccc2ccccc2n1)C1CCN(CCOc2ccc(F)cc2)CC1	active
N#CC(c1ccc(Cl)cc1)c1c(Cl)cc(-n2ncc(=O)[nH]c2=O)cc1Cl (stereo not drawn)	active
CCCCc1nc(-c2ccc(OCCCN(CC)CC)cc2)cn1-c1ccc(Oc2ccc(Cl)cc2)cc1	active
C[C@@H]1CCCCO[C@H](CN(C)CC2CC2)[C@H](C)CN([C@@H](C)CO)C(=O)c2cc(NC(=O)Nc3ccc(C(F)(F)F)cc3)ccc2O1	active
Cc1ccc(S(=O)(=O)N(C)C[C@H]2Oc3ccc(NC(=O)Nc4cccc5ccccc45)cc3C(=O)N([C@@H](C)CO)C[C@@H]2C)cc1	inactive
CCC(C)C1OC2(C=CC1C)CC1CC(CC=C(C)C(OC3CC(OC)C(OC4CC(OC)C(NC(C)=O)C(C)O4)C(C)O3)C(C)C=CC=C3COC4C(O)C(C)=CC(C(=O)O1)C34O)O2 (stereo not drawn)	inactive
COc1c(N2CCNC(C)C2)c(F)cc2c(=O)c(C(=O)O)cn(C3CC3)c12 (stereo not drawn)	active
Cc1cccc2c1OCC[C@@H](N)C2=O	inactive
Clc1ccc(C(Cn2ccnc2)OCc2ccsc2Cl)c(Cl)c1 (stereo not drawn)	active
COc1ccc(CN(C)C[C@H]2Oc3ccc(NC(=O)Cn4cnnn4)cc3C(=O)N([C@@H](C)CO)C[C@H]2C)cc1	inactive
COC1C=COC2(C)Oc3c(C)c(O)c4c(O)c(c(C=NN5CCN(C6CCCC6)CC5)c(O)c4c3C2=O)NC(=O)C(C)=CC=CC(C)C(O)C(C)C(O)C(C)C(OC(C)=O)C1C (stereo not drawn)	inactive
CCCCCOc1ccc([C@H]2C(C(=O)c3ccc4c(c3)OCCO4)=C(O)C(=O)N2Cc2ccco2)cc1	inactive
COc1ccccc1CNC(=O)C[C@H]1C[C@H]2c3cc(NC(=O)NC4CCCC4)ccc3O[C@H]2[C@H](CO)O1	inactive
CO[C@H]1CN(C)C(=O)c2ccc(NC(=O)Nc3cccc(F)c3)cc2OC[C@H](C)N(C(=O)Nc2c(C)noc2C)C[C@@H]1C	inactive
COCCOC(=O)N1C(=O)[C@@]2(c3cc(C#Cc4ccc(OC)cc4)ccc31)[C@H](C(=O)N1CCN(c3ncccn3)CC1)[C@H]1C(=O)O[C@H](c3ccccc3)[C@H](c3ccccc3)N1[C@@H]2c1ccc(OCCO)cc1	inactive

Structure (SMILES)	growth inhibition call
CC(C)NC(=O)N(C)C[C@@H]1Oc2ccc(NC(=O)CCN3CCOCC3)cc2C(=O)N([C@H](C)CO)C[C@@H]1C	inactive
C[C@@H]1CN([C@@H](C)CO)C(=O)CCCn2nncc2CO[C@H]1CN(C)C(=O)Nc1ccc(C(C)(C)C)cc1	inactive
C[C@H](CO)N1C[C@H](C)[C@H](CN(C)Cc2cccc(F)c2)Oc2cc(C#CC3CC3)ccc2S1(=O)=O	inactive
C[C@H](CO)N1C[C@H](C)[C@H](CN(C)C(=O)CN(C)C)Oc2cc(C#Cc3ccc(F)cc3)ccc2S1(=O)=O	inactive
CC1(C)S[C@@H]2[C@H](NC(=O)[C@H](NC(=O)N3CCNC3=O)c3ccccc3)C(=O)N2[C@H]1C(=O)O	inactive
COc1cccc2c1C(=O)c1c(O)c3c(c(O)c1C2=O)CC(O)(C(=O)CO)CC3OC1CC(N)C(O)C(C)O1.Cl (stereo not drawn)	inactive
C[C@H]1CN([C@@H](C)CO)S(=O)(=O)c2ccc(C#Cc3cccnc3)cc2O[C@H]1CN(C)C(=O)CN(C)C	inactive
C[C@H]1CN([C@@H](C)CO)C(=O)Cc2cc(NS(=O)(=O)c3cn(C)cn3)ccc2O[C@@H]1CN(C)Cc1ccncc1	inactive
CCCCCc1c2c(cc(O)c1C(=O)O)OC(=O)c1c(cc(OC)cc1C(=O)CCCC)O2	active
C=C1C[C@@]23CC[C@@H]4[C@@](C)(CCC[C@@]4(C)C(=O)OC)[C@H]2CC[C@@H]1C3	inactive
O=C(C[C@H]1CC[C@@H]2[C@H](COC[C@@H](O)CN2C(=O)Nc2cccc(Cl)c2)O1)NCCCN1CCOCC1	active
C[C@@H]1CN([C@H](C)CO)C(=O)c2cc(NC(=O)c3ccncc3)ccc2O[C@@H]1CN(C)Cc1ccncc1	inactive
C[C@H]1CN([C@@H](C)CO)C(=O)c2cccc(NS(C)(=O)=O)c2O[C@@H]1CN(C)C(=O)Nc1ccc2c(c1)OCO2	inactive
Cc1noc(C)c1NC(=O)N(C)C[C@H]1Oc2ccc(NC(=O)NC(C)C)cc2CC(=O)N([C@H](C)CO)C[C@@H]1C	inactive
C[C@H]1CCCCO[C@@H](CN(C)C(=O)Nc2ccc3c(c2)OCO3)[C@@H](C)CN([C@@H](C)CO)C(=O)c2cc(NS(=O)(=O)c3ccccc3)ccc2O1	inactive
O=C1OC2(c3ccccc31)c1cc(I)c(O)c(I)c1Oc1c2cc(I)c(O)c1I	active
CCCCCCc1ccc(O)cc1O.Nc1c2ccccc2nc2ccccc12	inactive
Cc1ccc(S(=O)(=O)Nc2ccc3c(c2)C(=O)N([C@@H](C)CO)C[C@H](C)[C@@H](CN(C)Cc2ccc(C(F)(F)F)cc2)OCCCC[C@H](C)O3)cc1	inactive
O=C(N[C@H](c1ccc(F)cc1)c1ccc2ccccc2n1)C1CCN(CCOc2ccc(Cl)cc2)CC1	active
COc1ccc(S(=O)(=O)N[C@H]2CC[C@H](CCNC(=O)CN3CCOCC3)O[C@@H]2CO)cc1	inactive
C[C@@H]1CN([C@H](C)CO)C(=O)Cc2cc(NS(=O)(=O)c3cn(C)cn3)ccc2O[C@H]1CN(C)S(=O)(=O)c1ccccc1	inactive
